Reference: ChEMBL document CHEMBL1961873, “Compounds: GSK PKIS; Assays: Nanosyn kinase panel” (2012)

Legend:
[1] = biological target: T1, Aurora kinase A (Homo sapiens) (UniProt O14965); conditions: at 1 µM;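 further: values are mean percent inhibition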
T1 sequence (whole entry): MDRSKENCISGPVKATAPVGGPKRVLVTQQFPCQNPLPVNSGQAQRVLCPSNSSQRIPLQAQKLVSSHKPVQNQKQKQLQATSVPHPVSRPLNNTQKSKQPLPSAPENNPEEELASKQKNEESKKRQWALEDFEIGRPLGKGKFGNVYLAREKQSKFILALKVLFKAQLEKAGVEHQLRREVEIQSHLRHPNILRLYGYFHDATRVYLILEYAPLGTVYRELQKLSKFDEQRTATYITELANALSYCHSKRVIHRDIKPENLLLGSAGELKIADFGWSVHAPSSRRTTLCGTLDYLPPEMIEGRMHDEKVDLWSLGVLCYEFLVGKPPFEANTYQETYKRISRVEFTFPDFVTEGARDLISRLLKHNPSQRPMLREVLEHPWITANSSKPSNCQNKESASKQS

[2] = biological target: Aurora kinase B (Homo sapiens) (UniProt Q96GD4); conditions: at 0.1 µM
[3] = biological target: Aurora kinase B (Homo sapiens) (UniProt Q96GD4); conditions: at 1 µM
[4] = biological target: T2, Aurora kinase C (Homo sapiens) (UniProt Q9UQB9); conditions: at 0.1 µM
T2 sequence (whole entry): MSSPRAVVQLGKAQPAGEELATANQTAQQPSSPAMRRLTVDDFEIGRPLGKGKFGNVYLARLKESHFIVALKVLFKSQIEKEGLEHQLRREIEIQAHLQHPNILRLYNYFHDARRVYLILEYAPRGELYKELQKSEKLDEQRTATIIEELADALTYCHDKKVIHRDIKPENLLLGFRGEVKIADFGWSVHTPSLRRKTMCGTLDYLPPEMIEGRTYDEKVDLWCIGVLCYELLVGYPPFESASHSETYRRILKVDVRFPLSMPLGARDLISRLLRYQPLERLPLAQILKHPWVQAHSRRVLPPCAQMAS

[5] = biological target: T2, Aurora kinase C (Homo sapiens); conditions: at 1 µM
[6] = biological target: Serine/threonine-protein kinase 10 (Homo sapiens) (UniProt O94804); conditions: at 0.1 µM
[7] = biological target: Serine/threonine-protein kinase 10 (Homo sapiens) (UniProt O94804); conditions: at 1 µM
[8] = biological target: T3, Mitogen-activated protein kinase kinase kinase kinase 2 (Homo sapiens) (UniProt Q12851); conditions: at 0.1 µM
T3 sequence (whole entry): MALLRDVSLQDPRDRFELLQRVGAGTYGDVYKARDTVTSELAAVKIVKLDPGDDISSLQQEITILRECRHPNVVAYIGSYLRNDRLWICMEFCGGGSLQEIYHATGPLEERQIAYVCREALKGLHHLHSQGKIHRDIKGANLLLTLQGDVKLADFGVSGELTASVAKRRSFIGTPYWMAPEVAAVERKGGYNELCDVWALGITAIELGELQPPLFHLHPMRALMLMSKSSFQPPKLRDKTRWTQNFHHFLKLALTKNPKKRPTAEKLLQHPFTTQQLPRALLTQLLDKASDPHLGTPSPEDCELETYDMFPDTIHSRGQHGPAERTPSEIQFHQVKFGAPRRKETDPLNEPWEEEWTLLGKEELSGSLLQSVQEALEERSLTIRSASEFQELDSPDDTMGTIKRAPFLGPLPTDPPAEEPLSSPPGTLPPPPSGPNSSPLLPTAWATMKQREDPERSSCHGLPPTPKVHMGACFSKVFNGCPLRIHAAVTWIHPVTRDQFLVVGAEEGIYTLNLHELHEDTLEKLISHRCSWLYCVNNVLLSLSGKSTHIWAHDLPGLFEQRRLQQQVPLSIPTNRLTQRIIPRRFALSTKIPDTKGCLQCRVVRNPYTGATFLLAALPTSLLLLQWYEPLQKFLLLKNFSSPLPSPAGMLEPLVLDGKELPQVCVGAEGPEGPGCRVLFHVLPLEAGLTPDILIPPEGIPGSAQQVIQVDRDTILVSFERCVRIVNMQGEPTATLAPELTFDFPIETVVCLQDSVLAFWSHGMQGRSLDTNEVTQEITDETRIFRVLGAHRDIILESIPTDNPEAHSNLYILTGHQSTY

[9] = biological target: T3, Mitogen-activated protein kinase kinase kinase kinase 2 (Homo sapiens); conditions: at 1 µM
[10] = biological target: Mitogen-activated protein kinase kinase kinase kinase 4 (Homo sapiens) (UniProt O95819); conditions: at 0.1 µM
Sequence of Mitogen-activated protein kinase kinase kinase kinase 4 (Homo sapiens) (O95819 2-1239 limits assumed): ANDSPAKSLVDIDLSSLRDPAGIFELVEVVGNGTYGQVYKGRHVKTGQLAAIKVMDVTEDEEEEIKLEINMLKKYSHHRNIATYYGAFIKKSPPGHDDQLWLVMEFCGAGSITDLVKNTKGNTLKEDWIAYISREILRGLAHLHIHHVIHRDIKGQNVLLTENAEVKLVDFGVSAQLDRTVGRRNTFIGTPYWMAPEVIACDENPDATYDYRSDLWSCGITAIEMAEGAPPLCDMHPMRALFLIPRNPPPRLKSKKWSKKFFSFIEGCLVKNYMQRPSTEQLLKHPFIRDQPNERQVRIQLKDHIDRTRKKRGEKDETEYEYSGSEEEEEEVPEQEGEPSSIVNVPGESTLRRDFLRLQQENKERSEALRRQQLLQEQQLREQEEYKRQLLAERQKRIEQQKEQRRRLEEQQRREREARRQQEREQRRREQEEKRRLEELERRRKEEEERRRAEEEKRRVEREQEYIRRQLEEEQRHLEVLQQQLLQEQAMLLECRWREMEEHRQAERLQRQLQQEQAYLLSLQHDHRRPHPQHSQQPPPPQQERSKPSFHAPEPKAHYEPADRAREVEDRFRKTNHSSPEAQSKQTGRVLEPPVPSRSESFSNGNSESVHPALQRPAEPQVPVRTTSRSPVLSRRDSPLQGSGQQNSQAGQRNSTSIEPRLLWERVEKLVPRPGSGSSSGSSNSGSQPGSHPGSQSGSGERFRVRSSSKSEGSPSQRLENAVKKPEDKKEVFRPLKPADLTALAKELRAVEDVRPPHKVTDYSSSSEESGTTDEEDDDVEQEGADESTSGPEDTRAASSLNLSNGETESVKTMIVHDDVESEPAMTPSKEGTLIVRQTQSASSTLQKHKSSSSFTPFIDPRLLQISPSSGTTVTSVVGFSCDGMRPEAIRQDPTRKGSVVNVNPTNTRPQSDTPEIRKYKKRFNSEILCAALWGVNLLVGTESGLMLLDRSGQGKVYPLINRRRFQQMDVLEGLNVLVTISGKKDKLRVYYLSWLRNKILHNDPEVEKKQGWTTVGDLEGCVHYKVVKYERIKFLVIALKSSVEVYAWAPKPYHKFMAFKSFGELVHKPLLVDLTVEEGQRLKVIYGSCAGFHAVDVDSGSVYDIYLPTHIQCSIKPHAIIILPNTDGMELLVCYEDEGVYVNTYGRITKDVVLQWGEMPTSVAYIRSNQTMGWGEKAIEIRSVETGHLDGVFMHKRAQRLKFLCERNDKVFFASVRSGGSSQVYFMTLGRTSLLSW

Sequence of Aurora kinase B (Homo sapiens) (Q96GD4 whole entry): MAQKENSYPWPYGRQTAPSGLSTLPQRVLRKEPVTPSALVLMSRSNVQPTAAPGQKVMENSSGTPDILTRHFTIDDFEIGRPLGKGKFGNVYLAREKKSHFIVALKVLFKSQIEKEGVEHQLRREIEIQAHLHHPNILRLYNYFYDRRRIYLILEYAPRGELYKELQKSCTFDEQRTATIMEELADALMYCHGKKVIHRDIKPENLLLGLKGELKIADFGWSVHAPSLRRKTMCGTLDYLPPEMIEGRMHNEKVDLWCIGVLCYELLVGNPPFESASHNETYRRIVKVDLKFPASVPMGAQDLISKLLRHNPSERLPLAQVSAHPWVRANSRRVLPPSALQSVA
Sequence of Serine/threonine-protein kinase 10 (Homo sapiens) (O94804 whole entry, looked up): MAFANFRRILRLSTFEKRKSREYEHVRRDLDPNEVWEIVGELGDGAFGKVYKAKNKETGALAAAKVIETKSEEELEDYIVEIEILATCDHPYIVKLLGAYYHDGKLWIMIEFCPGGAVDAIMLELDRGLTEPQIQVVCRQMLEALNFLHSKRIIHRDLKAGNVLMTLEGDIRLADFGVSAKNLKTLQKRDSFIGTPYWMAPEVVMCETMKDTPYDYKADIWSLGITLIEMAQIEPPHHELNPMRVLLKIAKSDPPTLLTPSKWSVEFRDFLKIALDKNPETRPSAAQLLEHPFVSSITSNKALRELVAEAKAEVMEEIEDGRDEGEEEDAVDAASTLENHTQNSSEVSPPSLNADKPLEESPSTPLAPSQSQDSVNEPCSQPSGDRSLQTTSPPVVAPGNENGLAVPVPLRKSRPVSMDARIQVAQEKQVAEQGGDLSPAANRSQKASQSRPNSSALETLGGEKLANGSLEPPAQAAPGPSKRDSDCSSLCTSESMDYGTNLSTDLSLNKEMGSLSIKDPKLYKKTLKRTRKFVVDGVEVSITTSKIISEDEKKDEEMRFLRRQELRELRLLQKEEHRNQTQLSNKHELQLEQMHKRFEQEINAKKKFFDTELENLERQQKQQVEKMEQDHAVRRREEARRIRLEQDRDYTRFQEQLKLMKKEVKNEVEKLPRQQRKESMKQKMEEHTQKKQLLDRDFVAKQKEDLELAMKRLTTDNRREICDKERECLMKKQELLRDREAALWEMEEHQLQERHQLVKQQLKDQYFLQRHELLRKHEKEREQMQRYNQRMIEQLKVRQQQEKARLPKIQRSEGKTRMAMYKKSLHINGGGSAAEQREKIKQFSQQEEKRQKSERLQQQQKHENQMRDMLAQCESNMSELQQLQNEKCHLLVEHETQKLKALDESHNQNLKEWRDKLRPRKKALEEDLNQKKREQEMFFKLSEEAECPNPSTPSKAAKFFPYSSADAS

| Structure (SMILES) | inhibition [1] [%] | inhibition [2] [%] | inhibition [3] [%] | inhibition [4] [%] | inhibition [5] [%] | inhibition [6] [%] | inhibition [7] [%] | inhibition [8] [%] | inhibition [9] [%] | inhibition [10] [%] |
| --- | --- | --- | --- | --- | --- | --- | --- | --- | --- | --- |
| C[C@@H](Oc1cc(-n2cnc3ccc(OCC4CCN(C)CC4)cc32)sc1C(N)=O)c1ccccc1Cl | 6.43 | 4.49 | 5.33 | -0.3 | 3 | 63.3 | 86.9 | 2.59 | 13.9 | 4.27 |
| Fc1ccc(-c2ncn(C3CCNCC3)c2-c2ccnc(Oc3ccc(Oc4ccccc4)cc3)n2)cc1 | 0.96 | 4.04 | 3.66 | 0.06 | 0.55 | 5.52 | 6.96 | 2.54 | 9.5 | 4.44 |
| Fc1ccc(-c2c(-c3ccncc3)nc3n2CCS3)cc1 | 2.75 | -0.21 | 1.83 | -4.05 | -8.58 | -1.08 | 7.95 | 1.02 | 3.03 | 4.23 |
| NS(=O)(=O)c1ccc(Nc2cc(-c3ccc(O)c(F)c3)n[nH]2)cc1 | 37.3 | 0.09 | 19.4 | -0.76 | 22.4 | -0.42 | 16.4 | 0.41 | 6.09 | 18.7 |
| O=C(Nc1n[nH]c2cc(-c3ccccc3)ccc12)C1CC1 | 13.2 | 4.05 | 3.92 | 0.96 | 9.67 | 4.04 | 19.9 | 1.56 | 4.2 | 33.6 |
| NS(=O)(=O)c1ccc(N/N=C2\C(=O)Nc3ccc(C(=O)NCCCn4ccnc4)cc32)cc1 | 49.9 | 1.38 | 17.8 | 3.31 | 23.2 | 6.25 | 12.2 | 3.32 | 8.35 | 10.8 |
| COc1cc2ncn(-c3cc(OCCc4ccccc4)c(C(N)=O)s3)c2cc1OC | 8.4 | 3.16 | 7.8 | 1.23 | 8.14 | 25 | 66.7 | 1.21 | 7.11 | 5.29 |
| O=C(Nc1n[nH]c2nc(-c3ccco3)ccc12)C1CC1 | 11.4 | 1.7 | 8.39 | 1.88 | 7.39 | 4.1 | 9.62 | 0.49 | 4.84 | 4.17 |
| c1ccc(-c2n[nH]cc2-c2ccnc(-c3ccc(OCCN4CCOCC4)cc3)c2)nc1 | 7.41 | 7.03 | 11.9 | 5.43 | 18.2 | 3.53 | 6.24 | 6.4 | 7.48 | 28.6 |
| NC(=O)Cc1ccccc1Oc1nccc(-c2c(-c3ccc(F)cc3)ncn2C2CCNCC2)n1 | 0.49 | 2.8 | 1.02 | -0.43 | 8.16 | 3.78 | 5.45 | 0.65 | 3.36 | 5.19 |
| COc1cc2ncn(-c3cc(OCc4cccs4)c(C(N)=O)s3)c2cc1OC | 13.4 | 2.98 | 20 | -0.54 | 10.1 | 75.9 | 93.5 | 10.8 | 36 | 18.7 |
| COc1cc(C)c(N(C)C(=O)CN(C)C)cc1Nc1nc(Nc2cccc(F)c2C(N)=O)c2cc[nH]c2n1 | -1.19 | -3.04 | -0.55 | -3.75 | 4.56 | 1.37 | 2.05 | 2.17 | 3.67 | 0.4 |
| Cc1ccc(C(=O)NC(C)C)cc1-c1ccc(C(=O)NCC2CC2)cc1 | -2.53 | -0.47 | 2.24 | -0.96 | 1.27 | -2.21 | -5.65 | -0.39 | 1.59 | -2.82 |
| NCc1ccc(-n2c(-c3nonc3N)nc3cnccc32)cc1 | 8.79 | 3.64 | 12.4 | 3.83 | 18.8 | 8.16 | 24.2 | 3.62 | 18.2 | 10.1 |
| O=C1Nc2ccc(I)cc2C1=Cc1cc(Br)c(O)c(Br)c1 | 9.69 | 1.83 | 3.08 | 0.09 | 4.11 | 4.81 | 7.92 | 0.93 | 3.6 | 31.7 |
| C#Cc1cccc(Nc2ncnc3ccc(OCCCCNCCS(C)(=O)=O)cc23)c1 | -0.05 | -2.61 | 2.47 | -2.83 | -5.69 | 23.4 | 75.4 | 1.44 | 5.3 | 5.65 |
| O=C1Nc2ccccc2/C1=C/Nc1ccc(-n2cncn2)cc1 | 36.3 | 6.72 | 27.7 | 3.93 | 44.8 | 4.16 | 12.6 | 2.9 | 12.6 | 18.5 |
| CCN(CC)Cc1ccc(Nc2nccc(-c3cnn4ncccc34)n2)cc1 | 34.3 | 27.5 | 63.7 | 38 | 84.6 | 7.37 | 18 | 3.21 | 21.2 | 5.41 |
| COC(=O)Nc1nc2ccc(Sc3ccc(NC(=O)Nc4cc(C(F)(F)F)ccc4F)cc3)cc2[nH]1 | 7.64 | 0.96 | 8.08 | 1.09 | 6.4 | 18.9 | 72.7 | 7.11 | 27.5 | 5 |
| COc1ccc(-c2ccc3c(NC(=O)C4CC4)n[nH]c3n2)cc1 | 9.18 | 3.59 | 5.77 | -5.01 | 8.55 | 4.51 | 8.53 | 1.22 | 0.37 | 5.28 |
| CS(=O)(=O)CCNCc1cc(-c2cc3c(Nc4ccc(OCc5cccc(F)c5)c(Cl)c4)ncnc3s2)cs1 | 4.87 | 5.13 | 9.34 | 3.65 | 8.71 | 9.33 | 12.9 | 0.39 | 3.81 | 4.31 |
| Cc1ccc(NC(=O)c2ccoc2)cc1-c1ccc(C(=O)NCC2CC2)cc1 | 2.57 | 1.19 | 4.85 | 1.82 | 1 | 2.73 | 5.18 | -0.94 | 0.39 | 0.77 |
| Clc1ccc(CNc2nccc(-c3cnn4ncccc34)n2)cc1 | 10.8 | -0.06 | 8.64 | 2.6 | 4.42 | 2.66 | 6.27 | 2.75 | 9.93 | 3.91 |
| FC(F)(F)c1cccc(Nc2nccc(-c3cnn4nc(-c5ccccc5)ccc34)n2)c1 | 3.33 | 2.71 | 8.1 | 1.82 | 10.2 | 3.86 | 5.68 | 0.58 | 2.4 | 2.1 |
| Nc1nccc(-c2c(-c3ccc(F)cc3)ncn2C2CCC(O)CC2)n1 (stereo not given) | 22 | -3.41 | 4.15 | -1.77 | -2.2 | -0.75 | 9.11 | 2.53 | 16.2 | 9.24 |
| COc1ccc(C2=C(N3CCc4ccccc43)C(=O)NC2=O)cc1 | 12.5 | 0.57 | 5.83 | 1.68 | -3.65 | 4.19 | 10.4 | 0.85 | 4.95 | 6.97 |
| Cc1ccc(C(=O)NC2CCC2)cc1-c1ccc(C(=O)NCC2CC2)cc1 | 7.83 | 0.48 | 5.72 | 0.47 | 7.37 | 2.19 | 6.8 | 0.91 | 0.04 | 3.19 |
| CN(C)CCOc1ccc(-c2cc(-c3ccc4c(c3)CCC4=NO)c(-c3ccncc3)o2)cc1 | 0.04 | -1.06 | 1.93 | 0.74 | 7.21 | 16.8 | 62.6 | 2.2 | 5.27 | 0.91 |
| CS(=O)(=O)CCNCc1ccc(-c2ccc3ncnc(Nc4ccc(OCc5ccccc5)c(Br)c4)c3c2)o1 | -1.79 | -1.52 | 3.89 | -3.26 | 1.56 | 8.55 | 16.4 | 0.72 | 0.4 | 3.17 |
